SENP8 block-1: blocks human SENP8 cleavage of Nedd8 substrate | Q96LD8 | recombinant SENP8, Nedd8 substrate fluorescence | inhibition, % at 20 µM | 0.64% of 360,000 active; in the data active = inhibition mostly above about 40%, no sharp cut-off; inactive = mostly below about 27%
SENP7 inh: blocks the human protease SENP7; Q9BQF6; recombinant SENP7, Z-RLRGG-aminoluciferin luminescence, 40 min; inhibition, % at 5 µM; 1.5% of 330,000 active; AID 434973;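 active = inhibition above about 50% at the single test dose, limit read from the data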;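 also: plate controls were DMSO with enzyme for no effect and no enzyme buffer wells for full effect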
SENP8 block-2: SENP8 protease inhibition | Q96LD8 | 1.2% of 330,000 active | inhibition, % at 10 µM | AID 2540 | purified SENP8, Z-RLRGG-aminoluciferin cleavage, luminescence; in the data active = inhibition above about 50%
HSP90 refold inh: inhibitors of HSP90 luciferase refolding in rabbit reticulocyte lysate. 0.91% of 290,000 active. inhibition, % at 5.6 µM. luciferase refolding luminescence, 3 h. AID 1789;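 active = inhibition above the screen-wide mean plus 3 SD, computed separately per campaign, cut at about 16% in these data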;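 also: 0% = DMSO wells and 100% = 60 µM geldanamycin wells; inhibitors lower the luminescence because luciferase stays unfolded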
LGR2 inh: inhibitors of bursicon-induced Drosophila LGR2 receptor cAMP signaling. HEK293 LGR2, CRE-luciferase, bursicon-stimulated, 4 h. 0.35% of 380,000 active. AID 720647. inhibition, % at 9.99 µM;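 active = drop in luminescence signal, shown as inhibition above about 50% in the replicate tests, limit read from the data, passing the limit was not always enough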;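 also: agonist challenge used bursicon conditioned medium at about half maximal strength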
SENP6 block: SENP6 protease inhibition; Q9GZR1; Recombinant SENP6 catalytic domain, aminoluciferin luminescence; inhibition, % at 10 µM; 1.8% of 330,000 active; AID 2599;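 active = inhibition above about 50% at the single tested dose, limit read from the data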;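 also: plate controls were DMSO wells with enzyme for no effect and DMSO wells lacking enzyme for full effect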
Target sequence (Q9GZR1 628-1112 limits assumed): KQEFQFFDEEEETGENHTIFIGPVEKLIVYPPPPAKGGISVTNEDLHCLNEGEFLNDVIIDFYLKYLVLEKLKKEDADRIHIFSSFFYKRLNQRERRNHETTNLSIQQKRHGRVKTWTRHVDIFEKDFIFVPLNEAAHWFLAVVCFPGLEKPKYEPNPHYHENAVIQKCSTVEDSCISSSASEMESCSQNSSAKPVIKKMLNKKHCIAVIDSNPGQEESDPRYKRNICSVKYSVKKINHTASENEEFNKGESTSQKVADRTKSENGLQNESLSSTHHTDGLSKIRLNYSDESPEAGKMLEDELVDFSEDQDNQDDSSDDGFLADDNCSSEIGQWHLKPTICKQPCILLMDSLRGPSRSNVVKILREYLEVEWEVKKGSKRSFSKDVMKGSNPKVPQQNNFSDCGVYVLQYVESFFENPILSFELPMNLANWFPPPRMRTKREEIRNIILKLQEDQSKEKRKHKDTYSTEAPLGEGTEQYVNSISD
SENP8 conf: confirmation of human SENP8 protease inhibitors | shares compounds with SENP8 block-1 | purified SENP8, Nedd8-AMC/pro-Nedd8 cleavage fluorescence, 30 min | inhibition, % at 25 µM | 15% of 1,400 active; in the data active = inhibition mostly above about 39%, no sharp cut-off; inactive = mostly below about 34%
An asterisk follows results filed as active; nt = no result given. The list is not random: actives were taken first. Their share in the collection is about 2.3%.

SMILES	SENP8 block-1	SENP7 inh	SENP8 block-2	HSP90 refold inh	LGR2 inh	SENP6 block	SENP8 conf
CCOc1ccccc1C(=O)N(CCC(=O)OC)c1ccccn1	43*	-5	-4	4	nt	-9	16
C[C@@H]1CCCCO[C@@H](CN(C)Cc2ccc(C(=O)O)cc2)[C@H](C)CN([C@@H](C)CO)C(=O)c2cc(NC(=O)CCC(F)(F)F)ccc2O1	nt	nt	nt	nt	1	nt	nt
O=c1cc(-c2ccccc2)oc2ccccc12	43*	-1	5	nt	-69	-11	19
CCCNC(=O)N(C)C[C@@H]1Oc2cc(-c3ccncc3)ccc2S(=O)(=O)N([C@@H](C)CO)C[C@H]1C	nt	nt	nt	nt	10	nt	nt
CCCc1ccc(C(=O)NNc2ccc(F)cc2)cc1	47*	10	-14	-4	nt	-10	8
C[C@@H]1CCCCO[C@@H](CN(C)Cc2ccc(C(F)(F)F)cc2)[C@H](C)CN([C@H](C)CO)C(=O)c2cc(N(C)C)ccc2O1	nt	nt	nt	nt	3	nt	nt
O=C(NCc1ccc2c(c1)OCO2)C1CC(c2ccccc2O)=NO1 (stereo not drawn)	11	2	-2	4	-13	-7	nt
O=C(C[C@@H]1C=C[C@H](NC(=O)CC2CC2)[C@@H](CO)O1)NCC(F)(F)F	nt	nt	nt	nt	-8	nt	nt
COc1cc(/C=N/N=C(/N)c2nonc2N)cc(Br)c1OCc1ccccc1C	21	3	4	7	nt	3	nt
COc1ccc(/C=N/NS(=O)(=O)c2ccccc2)cc1OC(=O)c1ccc(C)cc1	41*	-3	-4	0	nt	-3	28
COc1cc(NC(=O)C2CCCCN2)ccc1OCC(C)C (stereo not drawn)	27*	-6	-7	0	-14	-16	5
CCCNC(=O)C[C@@H]1CC[C@H]2[C@@H](COC[C@H](O)CN2C(=O)c2cccnc2)O1	nt	nt	nt	nt	-6	nt	nt
CSc1nncc(/C(C)=N\Nc2cccc(C)c2)n1	46*	7	6	-3	3	-6	16
COc1cc(C(=O)c2ccccc2)c([N+](=O)[O-])cc1OC	10	-7	1	2	4	6	nt
CCc1ccc2c(c1)c1nnc(NN)nc1n2C	64*	-6	6	-1	nt	13	-4
COc1ccc(-c2ccc(C(c3c(C)[nH][nH]c3=O)c3c(C)[nH][nH]c3=O)o2)c([N+](=O)[O-])c1	38*	10	20	14	-44	13	31
CCOc1ccc(NC(=O)c2ccc(OC)cc2)cc1	24	7	-7	-5	nt	-41	nt
O=S1(=O)CC(N2CC=CC2)CN1C1CCCCC1 (stereo not drawn)	41*	nt	nt	nt	6	nt	36*
CCc1nc2c(OCC=C(C)C)cccn2c1N(C)C(=O)c1ccccc1F	41*	nt	nt	nt	-11	nt	15
CNc1cccccc1=S	62*	7	5	5	nt	3	10
CCc1cccc2c1Sc1ccccc1CC2N1CCNCC1 (stereo not drawn)	44*	12	-11	nt	nt	-36	14
C[C@H]1CN([C@@H](C)CO)C(=O)c2cc(NC(=O)Nc3ccc(C(F)(F)F)cc3)ccc2O[C@@H]1CN(C)C(=O)Nc1ccc(C(F)(F)F)cc1	nt	nt	nt	nt	6	nt	nt
COc1ccc(C(=O)CSc2nnc(C(CO)NC(=O)c3ccc(OC)cc3)n2C)cc1 (stereo not drawn)	73*	7	1	1	nt	-5	13
COCc1cc([C@@H]2C[C@H]3CN(c4ccccc4)C(=O)[C@]34CCCN24)ccc1OC	42*	-3	-1	4	10	5	13
O=[N+]([O-])c1cc(C(F)(F)F)cc([N+](=O)[O-])c1NN=C1CCCCC1	42*	6	-4	1	1	4	9
Oc1cccc(CN2CCOCC2)c1O	36	nt	nt	nt	2	nt	nt
COc1ccc(-n2c(C)cc(SC)c(C(C)=O)c2=S)cc1	15	6	3	3	nt	0	nt
C[C@@H]1CN([C@H](C)CO)C(=O)c2cc(NC(=O)Nc3ccc(F)cc3)ccc2O[C@@H]1CN(C)S(=O)(=O)c1ccccc1	nt	nt	nt	nt	-1	nt	nt
CC1=NCCN1S(=O)(=O)c1cc(Cl)ccc1Cl	48*	-8	-3	1	nt	-8	9
